Inconclusive results are not listed. Activity calls are given as the source filed them. How the source made its calls, unless noted: active means hit-call score of the fitted dose curve at least 0.9, where 1 is the maximum; inconclusive means response in the unintended direction; inactive means score below 0.9.
What was measured:
[1] = ATG_TAL_CIS: Attagene CIS-FACTORIAL HepG2 Assay for human TAL Basal Promoter (AID 2282966; active means hit-call score of the fitted dose curve at least 0.9, where 1 is the maximum; inactive means score below 0.9;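 further: background control endpoint measuring basal TAL promoter reporter mRNA not a specific factor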); conditions: HepG2 Attagene cis-factorial TAL promoter reporter; actives raise or lower the signal
Outline: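 HepG2 cells were transiently transfected with promoter-driven multiplexed reporter units and dosed for 24 h. Reporter mRNA was measured by RT-PCR with capillary electrophoresis fluorescence; bidirectional fits used DMSO as baseline, serving as a background control.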

[2] = ATG_TGFb_CIS: Attagene CIS-FACTORIAL HepG2 Assay for human Transforming Growth Factor (TGF) (AID 2282967; active means hit-call score of the fitted dose curve at least 0.9, where 1 is the maximum; inactive means score below 0.9); conditions: HepG2 Attagene CIS TGFb reporter, mRNA transcription; actives raise or lower the signal
Outline: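 Multiplexed cis-reporter HepG2 system, 24 h treatment; mRNA induction read by fluorescence after RT-PCR and CE; DMSO negative control, bidirectional curve fitting.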

[3] = biological target: Glucocorticoid receptor (Homo sapiens) (UniProt P04150); test: ATG_GR_TRANS: Attagene TRANS-FACTORIAL HepG2 Assay for human Glucocorticoid Receptor (GR) (AID 2282978); conditions: HepG2 Attagene TRANS GR reporter, mRNA transcription;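 further: activators score as hits since higher reporter transcript over DMSO is fitted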
Outline: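 Exogenous NR-GAL4 fusion activity was assessed through induced GAL4-UAS reporter transcripts in transfected human HepG2 cells, quantified after 24 h by RT-PCR and fluorescent capillary electrophoresis with DMSO as baseline.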

[4] = biological target: Oxysterols receptor LXR-alpha (Homo sapiens) (UniProt Q13133); test: ATG_LXRa_TRANS: Attagene TRANS-FACTORIAL HepG2 Assay for human Liver X Receptor alpha (LXRa) (AID 2282980); conditions: HepG2 Attagene TRANS reporter, LXRa transactivation
Outline: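 HepG2 cells were transiently transfected with multiplexed reporter units driven by chimeric LXRa–GAL4 fusion proteins, then dosed for 24 h. Reporter mRNA was quantified by RT-PCR, fluorescent labelling and capillary electrophoresis; gain of signal fitted against DMSO baseline.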

[5] = ATG_M_06_TRANS: Attagene TRANS-FACTORIAL HepG2 Assay for M06 Transcription Factor (Internal Marker) (AID 2282983); conditions: HepG2 Attagene TRANS M06 internal marker reporter;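 further: reporter transcript level by RT-PCR then capillary electrophoresis fluorescence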
Outline: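 HepG2 cells transiently transfected with multiplexed GAL4-UAS reporter transcription units; after 24 h compound exposure, reporter mRNA measured by RT-PCR, FAM-labelled primer extension, HpaI digestion and capillary electrophoresis. Gain-of-signal fitted versus DMSO baseline; background control readout.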

[6] = biological target: Transcriptional activator Myb (Homo sapiens) (UniProt P10242); test: ATG_Myb_CIS: Attagene CIS-FACTORIAL HepG2 Assay for human Myeloblastosis (Myb) Proto-Oncogene Transcription Factor (AID 2282986; active means hit-call score of the fitted dose curve at least 0.9, where 1 is the maximum; inactive means score below 0.9); conditions: HepG2 Attagene CIS-FACTORIAL Myb reporter transcription; actives raise or lower the signal
Outline: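 In this HepG2 transient-transfection format, cis-regulated reporter mRNA is quantified 24 h post-dosing by RT-PCR with capillary electrophoresis, fitted bidirectionally to DMSO baseline.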

[7] = biological target: Nuclear respiratory factor 1 (Homo sapiens) (UniProt Q16656); test: ATG_NRF1_CIS: Attagene CIS-FACTORIAL HepG2 Assay for human Nuclear Respiratory Factor 1 (NRF1) Orphan Gene (AID 2282987; active means hit-call score of the fitted dose curve at least 0.9, where 1 is the maximum; inactive means score below 0.9); conditions: HepG2 NRF1 cis-element reporter, Attagene multiplex; actives raise or lower the signal
Outline: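 Using DMSO as baseline, gain- or loss-of-signal was fitted for reporter mRNA levels in HepG2 cells transiently transfected with cis-regulated reporter units. Samples were taken 24 h after dosing and read by RT-PCR with capillary electrophoresis.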

[8] = biological target: Steroid hormone receptor ERR1 (Homo sapiens) (UniProt P11474); test: ATG_ERRa_TRANS: Attagene TRANS-FACTORIAL HepG2 Assay for human Estrogen-Related Receptor alpha (ERRa) (AID 2282971); conditions: HepG2 Attagene TRANS reporter, ERRa transactivation
Outline: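 HepG2 cells transiently transfected with multiplexed GAL4-UAS reporter units reading chimeric ERRa-Gal4 activity; 24 h compound exposure. Reporter mRNA measured by RT-PCR, 6-FAM labelling, HpaI digest and capillary electrophoresis; gain of signal fitted versus DMSO baseline.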

[9] = biological target: X-box-binding protein 1 (Homo sapiens) (UniProt P17861); test: ATG_Xbp1_CIS: Attagene CIS-FACTORIAL HepG2 Assay for human X-box Binding Protein 1 (XBP1) (AID 2282972; active means hit-call score of the fitted dose curve at least 0.9, where 1 is the maximum; inactive means score below 0.9); conditions: HepG2 XBP1 cis-element reporter, Attagene multiplex; actives raise or lower the signal
Outline: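 HepG2, transient MRTU transfection (cis-promoter driven), 24 h compound exposure. Total RNA → oligo(dT) RT → PCR → 6-FAM labeling → HpaI cut → CE. Bidirectional fit vs DMSO.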

[10] = biological target: Estrogen-related receptor gamma (Homo sapiens) (UniProt P62508); test: ATG_ERRg_TRANS: Attagene TRANS-FACTORIAL HepG2 Assay for human Estrogen-Related Receptor gamma (ERRg) (AID 2282977); conditions: HepG2 Attagene TRANS reporter, ERRg transactivation;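 further: hits increase reporter signal over DMSO so potencies reflect activators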
Outline: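 Transient HepG2 transfectants, 24 h compound exposure, GAL4-UAS reporter mRNA by RT-PCR/6-FAM labelling/capillary electrophoresis; positive direction vs DMSO.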

[11] = biological target: Oxysterols receptor LXR-beta (Homo sapiens) (UniProt P55055); test: ATG_LXRb_TRANS: Attagene TRANS-FACTORIAL HepG2 Assay for human Liver X Receptor beta (LXRb) (AID 2282981); conditions: HepG2 Attagene TRANS GAL4-LXRb reporter, mRNA
Outline: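 HepG2 cells transiently transfected with multiple reporter transcription units carrying chimeric NR-Gal4 proteins acting on GAL4-UAS reporters; compound exposure 24 h. Reporter mRNA quantified by RT-PCR, 6-FAM labelling, HpaI digestion and capillary electrophoresis; gain of signal versus DMSO.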

[12] = ATG_M_32_TRANS: Attagene TRANS-FACTORIAL HepG2 Assay for M32 Transcription Factor (Internal Marker) (AID 2282984); conditions: HepG2 Attagene TRANS M32 internal marker reporter
Outline: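 HepG2 cells transiently transfected with multiple GAL4-UAS reporter transcription units, dosed for 24 hours; reporter mRNA quantified by RT-PCR, 6-FAM primer extension, HpaI digestion and capillary electrophoresis. Gain-of-signal fitted versus DMSO baseline; internal background-control marker.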

[13] = biological target: Nuclear receptor subfamily 4 group A member 2 (Homo sapiens) (UniProt P43354); test: ATG_NURR1_TRANS: Attagene TRANS-FACTORIAL HepG2 Assay for human Nuclear Receptor Related Protein 1 (NURR1) (AID 2282985); conditions: HepG2 Attagene TRANS reporter, mRNA readout
Outline: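 HepG2 cells transiently transfected with GAL4-UAS reporter units and chimeric NR-Gal4 constructs; chemical exposure 24 h. Reporter mRNA quantified by RT-PCR, fluorescent labelling and capillary electrophoresis; gain of signal fitted relative to DMSO baseline.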

[14] = ATG_M_19_TRANS: Attagene TRANS-FACTORIAL HepG2 Assay for M19 Transcription Factor (Internal Marker) (AID 2282974); conditions: HepG2 Attagene TRANS-FACTORIAL M19 internal marker reporter
Outline: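 Using RT-PCR and capillary electrophoresis, reporter mRNA from transiently transfected human HepG2 cells was quantified following 24 h exposure; activity was fitted in the positive direction against DMSO.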

[15] = biological target: Hepatocyte nuclear factor 4-alpha (Homo sapiens) (UniProt P41235); test: ATG_HNF4a_TRANS: Attagene TRANS-FACTORIAL HepG2 Assay for human Hepatocyte Nuclear Factor 4 alpha (HNF4a) (AID 2282982); conditions: HepG2 HNF4a transactivation reporter, mRNA readout
Outline: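 HepG2 cells transiently transfected with multiplexed GAL4-UAS reporter units responsive to chimeric NR-GAL4 proteins; compound exposure 24 h. Reporter mRNA quantified by RT-PCR, 6-FAM labelling, HpaI digestion and capillary electrophoresis; gain of signal versus DMSO baseline.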

[16] = biological target: Estrogen receptor (Homo sapiens) (UniProt P03372); test: ATG_ERa_TRANS: Attagene TRANS-FACTORIAL HepG2 Assay for human Estrogen Receptor alpha (ERa) (AID 2282970); conditions: HepG2 Attagene TRANS ERa GAL4 reporter, mRNA
Outline: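 HepG2 cells transiently transfected with multiplexed GAL4-UAS reporter units; ERa activity read via exogenous chimeric NR-Gal4 protein. After 24 hour compound exposure, reporter mRNA measured by RT-PCR with 6-FAM labelling and capillary electrophoresis; gain-of-signal fitted relative to DMSO.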

[17] = ATG_GAL4_TRANS: Attagene TRANS-FACTORIAL HepG2 Assay for GAL4 (Internal Marker) (AID 2282976); conditions: HepG2 Attagene TRANS GAL4 internal marker reporter
Outline: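 HepG2 cells transiently transfected with multiplexed GAL4-UAS reporter constructs were dosed for 24 h. Reporter mRNA was measured by RT-PCR, 6-FAM primer extension, HpaI digestion and capillary electrophoresis, and gain of signal was fitted relative to DMSO.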

Measured: AC50

Sequence of X-box-binding protein 1 (Homo sapiens) (P17861 whole entry, looked up): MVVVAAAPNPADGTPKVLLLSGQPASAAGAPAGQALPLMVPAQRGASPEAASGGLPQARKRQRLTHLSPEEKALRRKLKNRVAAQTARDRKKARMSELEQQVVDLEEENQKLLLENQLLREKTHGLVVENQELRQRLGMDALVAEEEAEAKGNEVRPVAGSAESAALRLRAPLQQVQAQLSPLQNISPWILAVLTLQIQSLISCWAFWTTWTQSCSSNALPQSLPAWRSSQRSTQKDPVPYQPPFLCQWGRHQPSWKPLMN
Sequence of Hepatocyte nuclear factor 4-alpha (Homo sapiens) (P41235 whole entry, looked up, the tested form may be a part): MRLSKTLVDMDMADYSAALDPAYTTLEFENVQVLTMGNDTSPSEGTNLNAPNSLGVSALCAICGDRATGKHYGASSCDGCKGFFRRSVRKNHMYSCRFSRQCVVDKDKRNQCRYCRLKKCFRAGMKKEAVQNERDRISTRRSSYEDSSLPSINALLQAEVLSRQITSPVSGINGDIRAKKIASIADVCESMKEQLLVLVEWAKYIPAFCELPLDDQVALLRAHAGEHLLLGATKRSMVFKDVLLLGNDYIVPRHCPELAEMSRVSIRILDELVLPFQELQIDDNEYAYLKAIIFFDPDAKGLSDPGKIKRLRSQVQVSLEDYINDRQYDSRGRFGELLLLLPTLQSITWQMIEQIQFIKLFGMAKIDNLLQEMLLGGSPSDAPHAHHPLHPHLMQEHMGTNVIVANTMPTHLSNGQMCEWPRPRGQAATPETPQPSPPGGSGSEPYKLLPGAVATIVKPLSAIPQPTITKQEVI
Sequence of Nuclear receptor subfamily 4 group A member 2 (Homo sapiens) (P43354 whole entry, looked up, the tested form may be a part): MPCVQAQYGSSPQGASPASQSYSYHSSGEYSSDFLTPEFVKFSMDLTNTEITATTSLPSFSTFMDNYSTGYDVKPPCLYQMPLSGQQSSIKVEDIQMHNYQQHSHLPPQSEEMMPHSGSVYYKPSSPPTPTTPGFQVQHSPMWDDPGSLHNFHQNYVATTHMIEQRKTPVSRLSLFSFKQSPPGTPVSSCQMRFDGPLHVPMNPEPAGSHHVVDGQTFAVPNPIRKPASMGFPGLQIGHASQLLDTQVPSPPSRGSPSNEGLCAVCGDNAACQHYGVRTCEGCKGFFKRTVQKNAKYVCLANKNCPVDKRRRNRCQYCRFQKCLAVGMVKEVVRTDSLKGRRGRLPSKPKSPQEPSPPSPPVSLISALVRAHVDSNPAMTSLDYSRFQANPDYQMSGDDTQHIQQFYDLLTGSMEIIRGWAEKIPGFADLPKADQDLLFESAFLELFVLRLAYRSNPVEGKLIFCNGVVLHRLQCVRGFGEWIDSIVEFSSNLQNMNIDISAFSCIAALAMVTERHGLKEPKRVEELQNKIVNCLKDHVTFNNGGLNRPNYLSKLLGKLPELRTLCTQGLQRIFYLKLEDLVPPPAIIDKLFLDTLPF
Sequence of Estrogen-related receptor gamma (Homo sapiens) (P62508 whole entry, looked up, the tested form may be a part): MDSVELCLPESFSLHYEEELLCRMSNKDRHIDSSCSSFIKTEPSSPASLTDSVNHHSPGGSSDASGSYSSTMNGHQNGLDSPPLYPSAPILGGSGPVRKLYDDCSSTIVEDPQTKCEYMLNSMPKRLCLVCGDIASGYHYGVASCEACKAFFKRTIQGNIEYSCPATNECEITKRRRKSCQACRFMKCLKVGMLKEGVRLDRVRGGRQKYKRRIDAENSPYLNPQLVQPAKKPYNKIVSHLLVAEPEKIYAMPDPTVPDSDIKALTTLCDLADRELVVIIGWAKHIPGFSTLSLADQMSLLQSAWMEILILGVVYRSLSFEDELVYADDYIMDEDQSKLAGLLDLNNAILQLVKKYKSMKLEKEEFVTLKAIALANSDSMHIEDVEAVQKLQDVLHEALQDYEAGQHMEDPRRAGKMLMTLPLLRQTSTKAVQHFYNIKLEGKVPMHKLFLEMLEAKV
Sequence of Nuclear respiratory factor 1 (Homo sapiens) (Q16656 whole entry, looked up): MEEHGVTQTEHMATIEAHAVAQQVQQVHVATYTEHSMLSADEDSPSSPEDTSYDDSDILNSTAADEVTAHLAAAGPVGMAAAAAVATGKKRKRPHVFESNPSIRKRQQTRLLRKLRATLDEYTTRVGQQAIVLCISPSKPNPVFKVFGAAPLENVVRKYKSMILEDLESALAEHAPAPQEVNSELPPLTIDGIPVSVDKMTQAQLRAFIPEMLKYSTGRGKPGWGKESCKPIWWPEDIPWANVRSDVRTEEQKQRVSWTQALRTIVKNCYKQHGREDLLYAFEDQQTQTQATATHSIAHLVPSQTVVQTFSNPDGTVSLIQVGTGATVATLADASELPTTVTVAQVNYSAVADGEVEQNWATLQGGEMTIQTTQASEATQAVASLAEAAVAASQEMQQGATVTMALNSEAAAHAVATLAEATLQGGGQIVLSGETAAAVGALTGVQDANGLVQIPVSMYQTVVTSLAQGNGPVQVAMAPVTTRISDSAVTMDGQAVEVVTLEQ
Sequence of Oxysterols receptor LXR-beta (Homo sapiens) (P55055 whole entry, looked up, the tested form may be a part): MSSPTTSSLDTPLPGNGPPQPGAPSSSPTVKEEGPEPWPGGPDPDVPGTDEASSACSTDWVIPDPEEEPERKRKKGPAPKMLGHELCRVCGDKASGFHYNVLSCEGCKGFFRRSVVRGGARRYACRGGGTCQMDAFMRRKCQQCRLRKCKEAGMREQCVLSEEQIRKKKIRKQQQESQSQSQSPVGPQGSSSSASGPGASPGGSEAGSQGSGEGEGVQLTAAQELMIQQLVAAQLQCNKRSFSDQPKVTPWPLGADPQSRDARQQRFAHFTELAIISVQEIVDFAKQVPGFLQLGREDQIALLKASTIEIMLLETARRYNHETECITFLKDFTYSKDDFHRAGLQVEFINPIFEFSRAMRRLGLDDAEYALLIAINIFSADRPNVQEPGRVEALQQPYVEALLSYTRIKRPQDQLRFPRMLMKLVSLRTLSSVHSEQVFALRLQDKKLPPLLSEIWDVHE
Sequence of Transcriptional activator Myb (Homo sapiens) (P10242 whole entry, looked up): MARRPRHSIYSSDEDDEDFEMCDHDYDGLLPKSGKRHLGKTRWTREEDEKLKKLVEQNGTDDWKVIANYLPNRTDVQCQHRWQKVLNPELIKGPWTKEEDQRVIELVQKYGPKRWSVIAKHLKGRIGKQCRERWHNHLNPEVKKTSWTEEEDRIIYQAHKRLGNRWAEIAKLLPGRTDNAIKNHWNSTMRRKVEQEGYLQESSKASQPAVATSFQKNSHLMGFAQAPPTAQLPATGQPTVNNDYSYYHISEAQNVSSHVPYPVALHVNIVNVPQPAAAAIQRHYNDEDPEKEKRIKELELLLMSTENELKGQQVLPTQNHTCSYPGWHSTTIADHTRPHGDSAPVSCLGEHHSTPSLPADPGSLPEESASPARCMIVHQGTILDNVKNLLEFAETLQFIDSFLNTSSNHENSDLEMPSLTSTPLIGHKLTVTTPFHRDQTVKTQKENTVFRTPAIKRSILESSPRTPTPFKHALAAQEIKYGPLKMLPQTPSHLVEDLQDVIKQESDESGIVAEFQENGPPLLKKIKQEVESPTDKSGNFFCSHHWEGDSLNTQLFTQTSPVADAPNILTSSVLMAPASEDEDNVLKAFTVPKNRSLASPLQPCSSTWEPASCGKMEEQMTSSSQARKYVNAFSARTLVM
Sequence of Glucocorticoid receptor (Homo sapiens) (P04150 whole entry, looked up, the tested form may be a part): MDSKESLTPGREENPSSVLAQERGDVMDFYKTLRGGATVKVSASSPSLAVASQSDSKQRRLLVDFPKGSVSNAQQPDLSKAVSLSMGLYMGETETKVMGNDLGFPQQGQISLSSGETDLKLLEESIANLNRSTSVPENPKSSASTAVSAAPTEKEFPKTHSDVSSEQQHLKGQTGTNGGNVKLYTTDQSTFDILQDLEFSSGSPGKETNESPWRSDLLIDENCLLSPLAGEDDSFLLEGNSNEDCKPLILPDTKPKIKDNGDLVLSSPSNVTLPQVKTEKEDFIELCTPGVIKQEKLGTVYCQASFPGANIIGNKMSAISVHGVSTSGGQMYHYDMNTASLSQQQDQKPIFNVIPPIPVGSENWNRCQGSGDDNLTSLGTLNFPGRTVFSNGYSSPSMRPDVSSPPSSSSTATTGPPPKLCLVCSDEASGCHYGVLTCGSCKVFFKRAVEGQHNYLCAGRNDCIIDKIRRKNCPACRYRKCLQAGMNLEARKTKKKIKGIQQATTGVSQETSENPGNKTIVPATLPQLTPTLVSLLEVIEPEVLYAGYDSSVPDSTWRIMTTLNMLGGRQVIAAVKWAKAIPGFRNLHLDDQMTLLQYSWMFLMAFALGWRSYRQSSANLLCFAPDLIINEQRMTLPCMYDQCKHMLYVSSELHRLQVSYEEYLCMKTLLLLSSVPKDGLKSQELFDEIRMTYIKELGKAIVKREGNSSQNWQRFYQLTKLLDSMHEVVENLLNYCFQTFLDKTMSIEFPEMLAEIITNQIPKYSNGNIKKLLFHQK
Sequence of Oxysterols receptor LXR-alpha (Homo sapiens) (Q13133 whole entry, looked up, the tested form may be a part): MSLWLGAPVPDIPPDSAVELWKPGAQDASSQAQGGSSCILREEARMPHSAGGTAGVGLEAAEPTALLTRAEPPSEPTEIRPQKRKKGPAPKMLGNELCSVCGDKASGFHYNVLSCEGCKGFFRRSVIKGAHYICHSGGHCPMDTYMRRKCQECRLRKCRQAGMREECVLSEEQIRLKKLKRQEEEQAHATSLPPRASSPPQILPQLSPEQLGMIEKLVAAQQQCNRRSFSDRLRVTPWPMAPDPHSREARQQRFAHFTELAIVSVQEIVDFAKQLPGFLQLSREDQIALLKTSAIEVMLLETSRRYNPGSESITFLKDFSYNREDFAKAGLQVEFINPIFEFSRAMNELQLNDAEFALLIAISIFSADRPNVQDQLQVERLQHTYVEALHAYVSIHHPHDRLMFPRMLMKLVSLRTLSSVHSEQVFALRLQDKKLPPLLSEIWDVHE

C=CC(C)(O)CCC=C(C)CCC=C(C)C (stereo unspecified)
inactive: [3] | [4] | [5]
active: [1] 166 µM | [2] 187 µM | [6] 163 µM | [7] 164 µM

COCCCOc1ccnc(CS(=O)c2nc3ccccc3[nH]2)c1C (stereo unspecified)
active: [11] 27.9 µM
not listed: [4] | [7] | [14] | [15] | [16] | [17]
inactive: all other assays above

CC(CN1c2ccccc2Sc2ccccc21)N(C)C (stereo unspecified)
active: [1] 50.2 µM | [9] 24.2 µM
inactive: [2] | [14] | [4] | [11] | [15] | [13] | [6] | [7]

CC(C)[C@@H]1CC[C@@H](C)CC1=O
inactive: [1] | [2] | [9] | [14] | [15] | [6]

CCCCCCC#CC(=O)OC
not listed: [4] | [8] | [11] | [13] | [16] | [17]
inactive: all other assays above

O=C(O)CCSCCC(=O)O
not listed: [4] | [5] | [8] | [10] | [13]
inactive: all other assays above

C[C@H]1C[C@@H]2[C@H]([C@@H](O)C[C@@]3(C)[C@H]2CC[C@]3(O)C(=O)CO)[C@@]2(C)C=CC(=O)C=C12
inactive: [1] | [2] | [9] | [4] | [11] | [5] | [6]

CCCCC[Si](OCC)(OCC)OCC
inactive: [1] | [2] | [9] | [17] | [4] | [11] | [5] | [6] | [7]

COc1ccc(Nc2ccccc2)c(C)c1
active: [16] 7.87 µM | [13] 143 µM
not listed: [4] | [14] | [15] | [17]
inactive: all other assays above

From PubChem BioAssay (EPA / NIEHS)
